Measured values: PubChem BioAssay (NCI)
Compounds without any hit were thinned out: in the full panel of roughly 83,000, 20% have a hit.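 Growth was measured after 48 h exposure to one concentration of compound in 96-well plates. Values under 10 count as active.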 Active and inactive are the calls of the source.

What was measured:
Test in all cases: NCI-60 one-dose screen, 48 h (100 = growth as untreated, 0 = no growth, -100 = all killed)
Details in all cases: 10 µM unless noted
T-47D breast = system: T-47D breast
MDA-MB-435 melanoma = system: MDA-MB-435 melanoma
SW-620 colon = system: SW-620 colon
MCF7 breast = system: MCF7 breast
KM12 colon = system: KM12 colon
HCT-116 colon = system: HCT-116 colon
HCC-2998 colon = system: HCC-2998 colon
BT-549 breast = system: BT-549 breast

Measured: growth

O=S(=O)(O)c1ccc(N/N=C/c2ccccc2Cl)cc1
inactive: T-47D breast 106% | MDA-MB-435 melanoma 102% | SW-620 colon 108% | MCF7 breast 99.2% | KM12 colon 116%

CCOC(CN=Cc1cc(C)c2[nH]c3ccccc3c2c1C)OCC
inactive: T-47D breast 94.4% | MDA-MB-435 melanoma 97.8% | SW-620 colon 99.1% | MCF7 breast 88.9% | HCT-116 colon 94.4% | HCC-2998 colon 113% | KM12 colon 106%

CC(CN1CCCCC1)C(=O)c1ccccc1 (configuration not stated)
inactive: BT-549 breast 116% | MDA-MB-435 melanoma 104% | SW-620 colon 104% | MCF7 breast 91% | HCT-116 colon 112% | HCC-2998 colon 119% | KM12 colon 105%

O=C(c1ccccc1)N1N=C(c2ccccc2)CC1c1nnc2n(Cc3ccccc3)c(=O)c3c4c(sc3n12)CCCC4 (configuration not stated)
inactive: T-47D breast 122% | MDA-MB-435 melanoma 97.9% | SW-620 colon 105% | MCF7 breast 96.4% | HCT-116 colon 95.1% | HCC-2998 colon 125% | KM12 colon 82.4%

COc1cc(C2CC(=O)Nc3c2c(C)nn3-c2nc3ccccc3[nH]2)cc2c1OCC(=O)N2 (configuration not stated)
inactive: T-47D breast 83.6% | SW-620 colon 52.4% | MCF7 breast 56.9% | HCT-116 colon 107% | HCC-2998 colon 103% | KM12 colon 70.8%

COc1ccc(OC)c2c1[nH]c(=O)c1c3ncccc3cn21
inactive: T-47D breast 39% | SW-620 colon 15.2% | HCT-116 colon 21.7% | HCC-2998 colon 36.1% | KM12 colon 32.5%
active: MCF7 breast 8.95%

O=C(CSc1nccc(Nc2ccc(S(=O)(=O)Nc3nccs3)cc2)n1)c1ccc(F)cc1
inactive: T-47D breast 84% | SW-620 colon 99.6% | MCF7 breast 96.9% | HCT-116 colon 95.9% | HCC-2998 colon 107% | KM12 colon 106%

CC(CCc1ccc(Cl)c(Cl)c1)NCc1ccc(C(C)(C)C)cc1 (configuration not stated)
inactive: T-47D breast 67.7% | MDA-MB-435 melanoma 93.1% | SW-620 colon 80.2% | MCF7 breast 80.8% | KM12 colon 89.2%
active: HCC-2998 colon -18.4%

O=C(NCCc1ccc(O)c(O)c1)C12CC3CC(CC(C3)C1)C2
inactive: T-47D breast 93.1% | MDA-MB-435 melanoma 107% | SW-620 colon 91% | MCF7 breast 89.4% | HCT-116 colon 82.6% | HCC-2998 colon 115% | KM12 colon 117%

Cc1cc(/C=C\c2ccc3ccccc3[n+]2C)c(O)c2ncccc12
inactive: T-47D breast 18% | SW-620 colon 15.1% | KM12 colon 13.7%
active: MDA-MB-435 melanoma 6.21% | MCF7 breast 5.19% | HCT-116 colon -8.95% | HCC-2998 colon -3.25%

N#C/C(=C\c1ccc(-c2ccccc2F)o1)c1nc(-c2ccco2)cs1
inactive: T-47D breast 14.5% | MDA-MB-435 melanoma 101% | SW-620 colon 96.1% | MCF7 breast 37.7% | HCT-116 colon 93% | HCC-2998 colon 67.8% | KM12 colon 63.9%

c1csc(-c2c3ccc(=[N+]4CCCCC4)cc-3oc3cc(N4CCCCC4)ccc23)c1
active: T-47D breast -60.7% | SW-620 colon -76% | MCF7 breast -57.2% | HCT-116 colon -97.1% | HCC-2998 colon -94.2% | KM12 colon -92.9%

NNC(=O)c1nc(N)n(-c2ccc(S(N)(=O)=O)cc2)n1
inactive: MDA-MB-435 melanoma 97.8% | SW-620 colon 96% | MCF7 breast 102% | HCT-116 colon 95.3% | HCC-2998 colon 101% | KM12 colon 95.5%

Cn1c2c(c3ccc(Cl)c(Cl)c31)C(C#N)C1(CCNCC1)NC2=O (configuration not stated)
inactive: BT-549 breast 45% | SW-620 colon 30.5% | KM12 colon 31.7%
active: MDA-MB-435 melanoma 5.97% | MCF7 breast -12.3% | HCC-2998 colon -17.8%

Cc1ccc(S(=O)(=O)NCC[C@@H]2C[C@H]2c2cc3ccccc3s2)cc1
inactive: BT-549 breast 102% | MDA-MB-435 melanoma 104% | SW-620 colon 103% | MCF7 breast 93.7% | HCT-116 colon 93.8% | HCC-2998 colon 106% | KM12 colon 96.1%

O=C(Nc1cccc(C(F)(F)F)c1)Nc1cccc(C(F)(F)F)c1
active: MDA-MB-435 melanoma 9.11% | MCF7 breast 5.26% | HCT-116 colon -10.8% | KM12 colon 4.98%
inactive: SW-620 colon 15.2% | HCC-2998 colon 11.8%

CCCCOc1nc2ccccc2cc1C1CNC(=O)c2ccccc2N1 (configuration not stated)
active: MDA-MB-435 melanoma -63.8%
inactive: BT-549 breast 41% | SW-620 colon 20.9% | MCF7 breast 21.2% | HCT-116 colon 15.6% | HCC-2998 colon 56.5% | KM12 colon 23.9%

COc1ccc(-c2cc(-c3ccc(Nc4nc(Nc5ccc(Cl)cc5)nc(Nc5ccc(Cl)cc5)n4)cc3)nc(N)c2C#N)cc1
active: BT-549 breast -55.3% | MDA-MB-435 melanoma -1.59% | SW-620 colon -3.93% | HCC-2998 colon -8.77%
inactive: MCF7 breast 32.4% | HCT-116 colon 20.2% | KM12 colon 27.7%

Nc1n[nH]c2cc(F)c([C@@H]3Nc4c(F)cc5[nH]ncc5c4[C@H]4C5CCC(C5)[C@@H]34)cc12 (some centres not stated)
active: BT-549 breast -0.757% | MDA-MB-435 melanoma -33.4% | HCC-2998 colon 7.27% | KM12 colon -40.5%
inactive: SW-620 colon 26.8% | MCF7 breast 21.6%

Cc1cc(NCc2cc(Nc3ccnc4cc(Cl)ccc34)ccc2F)nc(Cl)n1
inactive: BT-549 breast 54.6% | MDA-MB-435 melanoma 37% | SW-620 colon 57% | MCF7 breast 30% | HCT-116 colon 30.5% | HCC-2998 colon 63.2% | KM12 colon 64.7%

O=C(CSc1nnc(-c2ccc(NC(=O)c3cccnc3)cc2)o1)Nc1cccc(Br)c1
inactive: BT-549 breast 109% | MDA-MB-435 melanoma 94.3% | SW-620 colon 96.8% | MCF7 breast 90.3% | HCT-116 colon 58.7% | HCC-2998 colon 106% | KM12 colon 105%

CCCCCCCCCCN(CCCCCCCCCC)CC(=O)c1ccc2cc(Br)c3ccccc3c2c1
active: SW-620 colon -94.2% | HCT-116 colon -22.8% | KM12 colon -13.9%
inactive: BT-549 breast 72% | MDA-MB-435 melanoma 33.3% | MCF7 breast 99%

CCCCN(CCCC)CC(C)(C)C(O)c1ccc(OC)c2ccccc12 (configuration not stated)
inactive: BT-549 breast 57.1% | SW-620 colon 33.4% | MCF7 breast 45.5% | HCC-2998 colon 51.9% | KM12 colon 45.1%
active: HCT-116 colon 3.51%

C[C@H]1[C@H]2[C@H]3CC[C@@H]4[C@@]5(C)C/C(=C/c6cccnc6)C(=O)C(C)(C)[C@@H]5CC[C@@]4(C)[C@]3(C)CC[C@]23CO[C@]1(C)[C@@H](C(=O)/C=C\c1cccnc1)C3
active: BT-549 breast -20.1% | MDA-MB-435 melanoma -7.3% | SW-620 colon -26.4% | MCF7 breast 9.88% | HCT-116 colon -45.6% | HCC-2998 colon -67.2% | KM12 colon -55.6%

COc1ccc(N=Nc2ccc(O)c(=O)cc2)cc1
inactive: BT-549 breast 22% | MDA-MB-435 melanoma 25.1% | SW-620 colon 21.7% | HCT-116 colon 24.7% | HCC-2998 colon 36.2% | KM12 colon 18.2%
active: MCF7 breast 5.65%
